Screening results (PubChem)
In the library only some 21% were active in any assay of this set; here they are far more common.
Shiga inhibitor: blocks Shiga toxin action in Vero cells. AID 2315. inhibition, % at 38.7 µM. Vero cells, Shiga toxin protein synthesis inhibition reporter. 290,000 compounds, 9.2% hits; in the data active = inhibition mostly above about 28%, no sharp cut-off; inactive = mostly below about 43%
CHX counter: affects cycloheximide protein synthesis inhibition readout, counter-screen; AID 2314; cell reporter, cycloheximide protein synthesis inhibition counterscreen; 300,000 compounds, 12% hits; max response, %; in the data active = max response mostly above about 13%, no sharp cut-off; inactive = mostly below about 14%; also: read at 38.3 µM for the half of the compounds with a filed dose
Pf growth 96h: P. falciparum growth inhibition at 96 hour, primary screen for plastid delayed-death inhibitors. P. falciparum luciferase reporter growth, 96 h. Potency, µM (doses to about 28.7 µM), hits mostly inhibitors. 320,000 compounds, 6.9% hits. AID 504834
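Readout is luminescence from an integrated firefly luciferase in P. falciparum. Red cells, 2% hematocrit and 0.05% parasitemia final, were cultured with compound through two parasite generations (96 hours) at 37 C, 5% CO2.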
NS1 function inh: inhibitors of influenza NS1 protein function; Potency, µM (titrated, usually from 46.1 µM); 270,000 compounds, 0.4% hits; AID 2326; calls by dose curve; also: actives are rising curves; nearly all actives have a fitted effect of over 50% in size
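Recovery from NS1-induced slow growth read by OD600 in budding yeast switched to galactose assay medium (pH 6.0, -URA) at 1:100 dilution. Compound 23 nl per well; the matching strain lacking NS1 serves as control.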
Pf growth 48h: P. falciparum growth inhibition at 48 hours (one generation); Potency, µM (titrated, usually from 28.7 µM), actives largely listed as inhibitors; 310,000 compounds, 5.9% hits; AID 504832; P. falciparum luciferase growth in erythrocytes, 48 h
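Luminescence readout; reporter = integrated firefly luciferase in P. falciparum. RBC culture at 2% hematocrit, 0.1% parasitemia final, 37 C/5% CO2; decreased signal taken as growth inhibition.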
A number is an active result; i = inactive; ? = inconclusive; nt = no result given; + = active, no number; ! = not confirmed by another sample; [ ] = another dose, or the depositor's remark. Unless noted, calls follow the shape of the dose curve; as a rule, active = well fitted inhibition curve with a large enough effect; inconclusive = small, poorly fitted or top-dose-only effect, or another doubt; inactive = no such curve, though single readings can be large or run the other way.

SMILES	Shiga inhibitor	CHX counter	Pf growth 96h	NS1 function inh	Pf growth 48h
CC1CCC(C(C)C)C(OC(=O)COC(=O)c2cc(O)ccc2N)C1 (stereo not given)	56.6	24.2	i	?	i
Cc1nn(CC(=O)Nc2cc(S(=O)(=O)N(C)C)ccc2Cl)c(C)c1[N+](=O)[O-]	i	i	?	i	i
O=C(Nc1ccc([N+](=O)[O-])cn1)c1ccc(Br)o1	i	18	i	i	i
CCOc1ccccc1CN1CCNC(=O)C1CC(=O)NCCN1CCOC1=O (stereo not given)	i	i	i	i	i
CCCn1c(=N)n(CC(O)COc2cccc(C)c2)c2ccccc21 (stereo not given)	i	i	i	i	10.4µM
COc1ccc(OC)c(-c2cc(-c3cccnc3)nc(N)c2C#N)c1	i	i	9.28µM	i	?
COc1ccccc1N1CCN(C(=O)c2cc3c(s2)CCC3)CC1	i	i	13.1µM	i	nt
O=C(NNC(=O)c1cccc(-n2cnnn2)c1)c1ccccc1	i	i	?	nt	i
O=C(CC(=O)Nc1ccc(F)cc1F)Nc1ccc(F)cc1F	i	i	i	i	i[0.00184 µM]
CC1CN(C/C(=N\O)C23CC4CC(CC(C4)C2)C3)CC(C)O1 (stereo not given)	i	i	i	i	i
O=C(Nc1nnc(-c2ccccc2Cl)o1)c1cc2cc([N+](=O)[O-])ccc2s1	i	i	i	i	i
Cc1nc2nc(SCC(=O)NCCCN3CCCC(C)C3)nn2c(C)c1Cc1ccccc1Cl (stereo not given)	i	i	i	i	13µM
O=C(NCCc1ccccc1)/C(=N\O)c1ccccc1	52	45	i	i	i
CC(C)c1ccc(/C=c2\sc3nc(-c4ccncc4)nn3c2=O)cc1	i	i	4.15µM	i	i
CCOC(=O)C1C(c2ccccc2)C(C(=O)OCC)C1c1ccccc1 (stereo not given)	i	i	?	i	?
C=CCSc1nnc(-c2cc3c(s2)-c2ccccc2CC3)o1	52	14	i	i	?
Cc1cc(C)c2nc(N3CCC(C(=O)NCCCN4CCCC4=O)CC3)sc2c1	i	i	i	i	i
N=c1c(S(=O)(=O)c2ccccc2)cc2c(=O)n3ccccc3nc2n1C1CCCC1	i	i	i	i	?
CN(C)S(=O)(=O)c1ccc(NC(=O)COC(=O)C2CC3CCCC(C2)C3=O)cc1 (stereo not given)	i	i	i	nt	i
CN1CCSc2ccc(C(=O)NCc3cccc(Br)c3)cc21	i	10.9	?	i	?
O=C(Nc1ccc(F)cc1)Nc1ccc(N2CCOCC2)c2nonc12	i	18	i	i	i
CC(C)COc1ccc(-c2nnc(-c3ccncc3)o2)cc1	110.8	37.6	i	i	i
O=C(O)/C=C/C(=O)c1ccc(O)cc1	i	i	0.93µM	i	?
CCCN(CC(=O)Nc1ccccc1C)C(=O)c1oc2ccc(OCC)cc2c1C	nt	nt	7.4µM	nt	2.9µM
N#CC(Cc1cccc(CC(C#N)(c2ccccc2)c2ccccc2)c1)(c1ccccc1)c1ccccc1	i	i	0.83µM	?	1.2µM
SMILES	Shiga inhibitor	CHX counter	Pf growth 96h	NS1 function inh	Pf growth 48h
NC(=O)c1ccc(NC(=O)C2CCCO2)cc1 (stereo not given)	i	i	i	i	i
CC(=O)C1=C(O)C(=O)N(C)C1c1ccccc1[N+](=O)[O-] (stereo not given)	i	17	i	i	i
N#CCC(=O)Nc1nc(-c2ccc3c(c2)OCCO3)cs1	56	32	10µM	i	i
COc1cccc(C(=O)Nc2ccc3[nH]c(=O)[nH]c3c2)c1OC	54.2	i	i	i	i
c1ccc(-c2ccc(-c3ccc(C4=NCCN4)cc3)o2)cc1	nt	nt	nt	i	nt
Cc1onc(-c2ccccc2)c1C(=O)NC(=S)NNC(=O)c1ccncc1	i	i	10.4µM	i	?
O=C(CCc1ccccc1)Nc1cccnc1	104	13	i	i	i[0.00184 µM]
Cc1ccccc1/C=C/C(=O)N1CCOCC1	66.3	30.8	i	i	i
O=C(O)/C=C/c1cn(-c2ccccc2)nc1-c1cc2ccccc2oc1=O	41	22	i	i	i
O=C(NCc1ccco1)c1ccc2nc3sc4c(c3c(=O)n2c1)CCCC4	99	60	1.9µM	i	i
CCCc1cc(=O)oc2cc(C)cc(OCC(=O)N3CCC(C(N)=O)CC3)c12	i	i	i	i	i
COc1ccc(N2CCN(C(=O)CCNC(=O)c3ccc(C(C)(C)C)cc3)CC2)cc1	i	i	?	i	10µM
CC(=O)c1ccc(S(=O)(=O)N2CCCC(N(C)CCc3ccccn3)C2)cc1 (stereo not given)	i	i	i	i	i
COC(=O)C1=C(C)NC(=S)NC1c1ccc(OCC(=O)N2CCCCC2)c(OC)c1 (stereo not given)	i	i	i	i	?
CN1CCC(OC(=O)COc2ccc(F)cc2)CC1	i	i	?	nt	i
COc1cc(O)c(CC=C(C)C)c(O)c1C(=O)CCc1ccc(O)cc1	25.9	i	i	i	9.28µM
NC(=S)N/N=C/c1cccc(O)c1O	i	i	i	i	?
CS(=O)(=O)N(CC(=O)N1CCN(C(c2ccccc2)c2ccccc2)CC1)C1CCCCC1	i	i	2.6µM	i	nt
c1ccc(NC(c2ccccc2)c2ccncc2)cc1 (stereo not given)	i	i	i	i	9.3µM
O=C(Cn1c(=O)c2c(ncn2C2CCCC2)n(Cc2ccccc2)c1=O)N1CCc2ccccc21	i	i	i	?	5.86µM
CCN1CCN(c2cc(C)c3cc(NC(=S)NCCN(C)C)ccc3n2)CC1	i	i	i	i	?
Cc1cccc(N(CC(=O)N2CCc3ccccc3C2)S(C)(=O)=O)c1C	nt	i	i	i	i
COc1cc(Cl)c(S(=O)(=O)NCCCn2ccnc2)cc1Cl	nt	i	i	i	?
CCc1ccc2[nH]c(=O)c(CN(CCCN3CCOCC3)C(=O)Nc3ccc(F)cc3)cc2c1	i	i	i	i	?
COc1cccc(NC(=O)Nc2c(C)n(C)n(-c3ccccc3)c2=O)c1	i	i	i	?	i
SMILES	Shiga inhibitor	CHX counter	Pf growth 96h	NS1 function inh	Pf growth 48h
O=C1c2ccccc2C(=O)N1CCC1=CCCCC1	89	41	i	i	nt
CCc1ccc(C(=O)/C=C/c2ccc([N+](=O)[O-])o2)cc1	i	13	i	i	nt
COc1ccc(Br)cc1-c1nc2c(c(=O)[nH]c(=O)n2Cc2ccccc2)n1C	i	i	i	i	i
O=C(CSc1nnc(CNC(=O)c2ccco2)o1)Nc1ccc(F)cc1	i	i	10.4µM	i	i
O=C(NC(C(=O)c1ccccc1)N1CCOCC1)c1cccs1 (stereo not given)	33.0	22.2	11.7µM	i	i
COc1cccc2cc(C(=O)OCC(=O)NCc3ccc4c(c3)OCO4)c(=O)oc12	67.5	37.9	i	i	i
O=c1c2cc(N3CCOCC3)ccc2[nH]c(=S)n1Cc1ccc(Cl)cc1	40	76	i	i	nt
CCOC(=O)c1sc(NC(=O)c2ccco2)nc1C	i	i	?	i	i
CC(C)NC(=S)NC(c1ccccc1)(c1ccccc1)c1ccccc1	i	i	8.3µM	i	6.6µM
COC(=O)C1(CC2CC(c3cccc(Br)c3)=NO2)CCN(C(=O)OC(C)(C)C)CC1 (stereo not given)	i	i	i	i	?
O=C(CSCC(=O)N1CCOCC1)Nc1nc(-c2ccc3c(c2)OCO3)cs1	i	33	i	i	nt
CCOC(=O)c1c(/N=C/c2cc([N+](=O)[O-])ccc2O)sc(C)c1C	i	i	9.28µM	nt	?
O=C(CN1CC(=O)Oc2ccccc21)OCC(=O)c1cccc(Br)c1	i	17.7	?	i	?
Cc1cccc(COc2ccccc2C(=O)N(C)CC(=O)Nc2cccc(F)c2)c1	nt	nt	4.15µM	nt	?
O=C(c1ccccc1)N1CCC(c2nc(-c3ccc(S(=O)(=O)NCC4CCCO4)cc3)no2)CC1 (stereo not given)	i	i	nt	i	i
N#CCc1nn2c(-c3ccccc3)ccnc2c1C#N	i	i	i	?	?
N/C(Cc1ccc([N+](=O)[O-])cc1)=N\OC(=O)c1ccc2ccccc2c1	131	45	i	i	nt
CN(C)/C=C(\C=O)c1cccc(Cl)c1	i	i	i	i	i
